Source: PubChem
This is a sample that favours compounds with a hit; in the whole collection about 2.8% have one here.
Pol kappa inh-1: DNA polymerase kappa (human) inhibition. Q9UBT6. purified Pol kappa, fluorescent DNA synthesis assay, 10 min. Potency, µM (series often up to 107 µM), without a hit: at the highest dose activity, negative = inhibition, actives largely listed as inhibitors. hit rate 0.53% among 400,000. AID 588579; further: potency means the concentration at half of the fitted maximal effect; on the % scale 0 is the no-effect control and ±100 the full control effect
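Inhibition of 10 nM Pol kappa is measured by a fluorescent read-out at 0 and 10 min following addition of 50 nM substrate (final), with a 15-min room-temperature compound preincubation.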
Pol iota inh: DNA polymerase iota (human) inhibition. Pol iota fluorescent replication assay, 10 min. Potency, µM (top dose mostly 115 µM), inactives show top-dose activity, negative = inhibition, usual class: inhibitors. hit rate 1% among 390,000. AID 588590; further: potency means the concentration at half of the fitted maximal effect
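Pol iota at 10 nM preincubated 15 min with compounds at room temperature; reaction started with fluorescent substrate, 50 nM final. Fluorescence read kinetically at 0 and 10 min; buffer-only wells as negative control.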
POLB inh: blocks human DNA polymerase beta activity. P06746. Pol beta primer extension/strand displacement, fluorescence kinetic. Potency, µM (series often up to 114 µM), for inactives: top-dose activity change, negative = inhibition, hits mostly inhibitors. hit rate 1.3% among 340,000. AID 485314; further: potency means the concentration at half of the fitted maximal effect; on the % scale 0 is the no-effect control and ±100 the full control effect
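Values derive from four-parameter Hill fits of normalized kinetic data: reads at 0 and 10 min following addition of 50 nM substrate to 10 nM Pol beta preincubated 15 min with compound.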
PI5P4Ka inh: PI5P4K alpha (human) kinase inhibition. P48426. hit rate 1.2% among 330,000. max response, %. PI5P4Kalpha enzyme, ADP-Glo luminescence, 60 min; active compounds read low; active means max response of -50% or lower; inconclusive means between -30% and -50%; inactive means -30% or higher; further: value at the top dose of about 77 µM; on the % scale 0 is the no-effect control and ±100 the full control effect
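Single end-point luminescence (ADP-Glo) quantified ADP from PI5P4Kalpha turnover; ATP 5 microM final, 1 h at RT, 0.1% CHAPS and 0.28 mM EGTA in HEPES pH 7.4.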
PI4K2A block: PI4K2A (human) kinase inhibition; activity change, negative = inhibition, % at 76.9 µM; Q9BTU6; hit rate 0.13% among 420,000; purified PI4K2A, ADP-Glo luminescence, 1 h; active compounds read low; in the data active means activity change below about -50%; inconclusive means mostly about -30% to -49%;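 further: -100% = wells without enzyme as full effect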
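ADP-Glo luminescence measured ADP generated by PI4K2A enzyme (4 ug/mL before mixing) with 1.2 mM PI substrate (pre-mix) and 300 microM ATP (pre-mix). Tris pH7.5 buffer with MgCl2, Triton X-100; 1 h reaction at ambient temperature.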
Pol eta inh-1: inhibitors of human DNA polymerase eta; hit rate 1.2% among 390,000; recombinant Pol eta, fluorescent DNA replication assay; AID 588591; Potency, µM (highest dose often 114 µM), without a hit: at the highest dose activity change, negative = inhibition, hits mostly inhibitors; further: potency means the concentration at half of the fitted maximal effect; on the % scale 0 is the no-effect control and ±100 the full control effect
Target sequence (Q9Y253 whole entry, looked up): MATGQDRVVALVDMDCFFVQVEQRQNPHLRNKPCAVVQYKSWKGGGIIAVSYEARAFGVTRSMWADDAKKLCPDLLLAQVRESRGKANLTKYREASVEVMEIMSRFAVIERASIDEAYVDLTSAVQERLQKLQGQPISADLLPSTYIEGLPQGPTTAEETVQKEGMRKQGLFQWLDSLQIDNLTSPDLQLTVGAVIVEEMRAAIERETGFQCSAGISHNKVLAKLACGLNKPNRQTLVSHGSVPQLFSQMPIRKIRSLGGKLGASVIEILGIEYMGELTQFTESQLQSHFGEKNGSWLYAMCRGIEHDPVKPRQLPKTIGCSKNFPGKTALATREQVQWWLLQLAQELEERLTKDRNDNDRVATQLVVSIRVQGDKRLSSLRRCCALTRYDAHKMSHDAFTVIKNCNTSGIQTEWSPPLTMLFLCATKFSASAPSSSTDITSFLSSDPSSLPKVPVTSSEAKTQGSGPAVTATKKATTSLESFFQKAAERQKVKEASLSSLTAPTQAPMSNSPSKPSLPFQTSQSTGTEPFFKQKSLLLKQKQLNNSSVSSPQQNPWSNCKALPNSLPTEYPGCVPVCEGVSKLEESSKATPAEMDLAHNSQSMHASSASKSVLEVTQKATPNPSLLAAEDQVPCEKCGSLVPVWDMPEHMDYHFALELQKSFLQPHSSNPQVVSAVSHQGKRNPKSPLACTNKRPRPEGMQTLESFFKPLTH
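Fluorescent replication assay: 50 nM final substrate added after a 15 min room-temperature compound preincubation with 10 nM enzyme. Signal taken at 0 min and again at 10 min.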
Pol kappa inh-2: confirmation of human DNA polymerase kappa inhibitors. Potency, µM, hits mostly inhibitors. shares compounds with Pol eta inh-1. purified Pol-kappa, fluorescent strand-displacement substrate. hit rate 76% among 920; further: potency means the concentration at half of the fitted maximal effect
Pol eta inh-2: Pol eta (human) inhibition, cherry-pick confirmation | hit rate 64% among 2,600 | Pol eta primer extension, TAMRA/BHQ fluorescence, 10 min | shares compounds with Pol eta inh-1 | Potency, µM, most hits filed as inhibitors; further: potency means the concentration at half of the fitted maximal effect
Starred values were filed as active, the others as inactive; u = inconclusive; x = not tested or not shown; [ ] = dose if it differs, or a comment. Unless noted, the call rests on the fitted dose curve; in most records, active means well fitted inhibition curve with a large enough effect; inconclusive means small, poorly fitted or top-dose-only effect, or another doubt; inactive means no such curve, though single readings can be large or run the other way.

SMILES	Pol kappa inh-1	Pol iota inh	POLB inh	PI5P4Ka inh	PI4K2A block	Pol eta inh-1	Pol eta inh-2	others
COC(=O)[C@]12CCCCC=C1N(Cc1ccc(OC)cc1)C(=O)[C@@H]2CC(=O)NCc1cccc(C(F)(F)F)c1	x	x	x	x	3	x	x
CC(=O)Nc1ccc(OC(F)(F)C(F)F)c(NC(C)=O)c1	0%	-6%	4%	x	2	13%	x
O=C(O)CCCn1cc(NC(=O)c2sc3ccccc3c2Cl)cn1	2%	8%	u	0	-1	-15%	x
Cc1cc2c(NC(=O)Nc3ccccc3)cccc2nn1	2%	133%	-2%	-1	10	-10%	x
O=C(O)Cc1sc(N/N=C\c2ccccc2)nc1-c1ccccc1	-44%	u	-24%	u	-7	40µM*	48*	Pol kappa inh-2=27*
O=C(Nc1ccc(Br)cc1Cl)c1cnccn1	-34%	u	5%	x	2	40µM*	76*
Cc1ccc(NC(=O)CCNS(=O)(=O)c2ccc3c(c2)oc(=O)n3C)cc1	89µM*	20µM*	-3%	x	-3	50µM*	u
CCC1CCCCN1C(=O)c1c[nH]c2ccc(S(=O)(=O)Nc3cccc(OC)c3)cc2c1=O (stereo not drawn)	-13%[60.1 µM]	u	u	x	-2	89µM*	u
Cc1cc(NC(=O)c2cc([N+](=O)[O-])cc([N+](=O)[O-])c2C)no1	u	56µM*	u	-29	-5	32µM*	u
O=[N+]([O-])c1c(Nc2ccccn2)cc(Cl)c2nonc12	u	u	u	u	u	u	54*
C#Cc1ccc([C@H]2C=C(C(=O)O)O[C@@H](OCCCCO)C2)cc1	u	50µM*	x	-17	-13	20µM*	x	Pol kappa inh-2=u
COc1cccc(N2CC(NC(=O)c3cc4ccccc4o3)CC2=O)c1 (stereo not drawn)	-7%[60.1 µM]	-23%	u	x	0	0%	x
CCOc1ccc(OCc2ccc(C(=O)O)o2)cc1	-5%	-15%	14µM*	1	1	13µM*	60*
COc1cc(/C=C2/C(=O)NN(c3cccc(F)c3)C2=O)ccc1OC(=O)c1ccco1	-7%	u	u	-26	-3	u	x
Cc1cc2[nH]c(=O)c(=O)[nH]c2cc1S(=O)(=O)N1CCN(c2cccc(C(F)(F)F)c2)CC1	-24%	u	u	4	-9	3%	x
CCC(=O)Nc1ccc(CC)cc1-c1nc2ccccc2n(CC(=O)c2ccc(OC)cc2)c1=O	-21%	-9%	u	x	3	8%	x
COC/C=C/C1=CC2=CC(=O)C(C)(OC(=O)C3CCCC3)C(=O)C2=CO1 (stereo not drawn)	50µM*	u	40µM*	-65*	-27	20µM*	48*
NS(=O)(=O)c1ccc(CCNc2nc3c(-c4cccc(F)c4)nnn3c3ccccc23)cc1	-6%	10%	22%	-19	-1	u	x
COC(=O)c1ccc(NS(=O)(=O)c2ccc3[nH]c(=O)oc3c2)cc1	u	45µM*	35µM*	-8	2	25µM*	u
Cc1ccoc1C(=O)NCc1occc1C(=O)O	u	u	-27%	-13	6	6.3µM*	30*
Nc1ccc([N+](=O)[O-])c(C(F)(F)F)c1	x	x	x	x	1	x	x
O=C(CN1C(=O)c2ccccc2S1(=O)=O)Nc1ncc(Cl)cc1Cl	u	u	x	u	-1	22µM*	30*
C/C(=N\NC(=O)c1nc2ccccn2c1C)c1cc2ccccc2o1	0%	108%	-2%	2	-4	-6%	x
C=CCN1C(=O)[C@@H](CC(=O)N2CCCCC2)[C@]2(C(=O)OC)CCCCC=C12	x	x	x	x	-6	x	x
CC(=O)OCC1=C(C(=O)O)N2C(=O)C(NC(=O)Cn3nc(C(F)F)c(Cl)c3C)C2SC1 (stereo not drawn)	50µM*	u	28µM*	-5	0	20µM*	60*
SMILES	Pol kappa inh-1	Pol iota inh	POLB inh	PI5P4Ka inh	PI4K2A block	Pol eta inh-1	Pol eta inh-2	others
COc1ccc(/C=C/c2ccnc3ccccc23)c(OC)c1	-17%	7%	x	x	x	x	x
Cc1ccc(CSc2nc(-c3ccc(C(C)(C)C)cc3)nc3cc(=O)[nH]n23)cc1	u	u	u	x	-5	50µM*	85*
O=C(ONc1ccc(N=NC(=O)c2ccccc2O)cc1)c1ccccc1	-7%	8%	9%	-58*	-1	50µM*	u
C[C@@H]1Cc2[nH][nH]c(=O)c2[C@H](C)O1	x	x	x	-4	2	x	x
O=C(O)C/C(=C\c1ccc(N2CCOCC2)c([N+](=O)[O-])c1)c1nc2ccccc2s1	u	-23%	u	-54*	3	32µM*	x	Pol kappa inh-2=u
CC(=O)NN1C(=O)/C(=C\c2ccc(O)cc2)SC1=S	-2%	u	-5%	-14	-8	-11%	x
Cc1ccc(-n2[nH]c(C)c(/C=N/Nc3ccc([N+](=O)[O-])cc3[N+](=O)[O-])c2=O)cc1C	-21%	u	-9%	u	-12	20µM*	u
CN(CCO)c1ccc2c(c1)Oc1ccccc1CN(Cc1cn(Cc3cccc(C(F)(F)F)c3)nn1)S2(=O)=O	x	x	x	x	6	x	x
COc1cccc(OCCOc2ccc(/C=C3/SC(=S)NC3=O)cc2)c1	-53%	u	10µM*	-85*	-8	28µM*	85*	Pol kappa inh-2=u
O=C(c1cnn2c(C(F)F)cc(C3CC3)nc12)N1CCCC1	-9%	8%	16%	x	-3	-4%	x
COc1ccc(CCNC(=O)c2cc3c(=O)n(C)c4ccccc4c3s2)cc1OC	-5%	10%	20%	x	-5	-4%	x
COC(=O)c1ccccc1NC(=O)CSc1nc(N)cc(=O)[nH]1	50µM*	u	18µM*	u	-28	18µM*	67*
CCCCC[C@H](O)/C=C/[C@H]1[C@H](O)CC(O)[C@@H]1C/C=C\CCCC(=O)O (stereo partly drawn)	5%[19.4 µM]	x	x	x	x	x	x
CC1=C(C(=O)OCc2ccccc2)N2C(=O)[C@@H](NC(=O)OCc3ccccc3)[C@H]2SC1	-14%	-1%	x	x	x	x	x
C=C1NN(Cc2ccc(OC)cc2)C(=O)N1c1ccccc1	-15%	33%	x	x	x	x	x
COc1ccc(C(=O)CCC(=O)Nc2ccc(OC)c(Cl)c2)cc1	-11%[60.1 µM]	10%	u	x	0	0%	x
CCOc1ccc(CN(C(=O)/C=C/c2ccco2)C2CCS(=O)(=O)C2)cc1 (stereo not drawn)	-20%	u	u	-16	-3	0%	x
